From PubChem BioAssay (EPA / NIEHS)
Records with an inconclusive call do not appear. The source made the active and inactive calls. How the source made its calls, unless noted: active means hit-call score of the fitted dose curve at least 0.9, where 1 is the maximum; inconclusive means response in the unintended direction; inactive means score below 0.9.

Legend:
[1] = read-out: Broad substrate specificity ATP-binding cassette transporter ABCG2 (Homo sapiens) (UniProt Q9UNQ0); test: CLD_ABCG2_6hr: CellzDirect (CLD) Gene Expression Assay for ABC Transporter (ABCG2) at 6 hours (AID 2283660)
In short: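 Primary human hepatocytes dosed daily with chemicals at multiple concentrations (0.2% DMSO vehicle), harvested 6 h after dosing. ABCG2 mRNA induction read by quantitative nuclease protection assay (qNPA) chemiluminescence; gain of signal fitted against DMSO baseline.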

[2] = read-out: xenobiotic metabolism (CYP1A2), CYP1A2 (gene 1544); test: CLD_CYP1A2_6hr: CellzDirect (CLD) Gene Expression Assay for xenobiotic metabolism (CYP1A2) at 6 hours (AID 2283663);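 on AC50: potency is for induction meaning a rise in mRNA above DMSO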
In short: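 Primary human hepatocytes from two donor preparations, dosed daily with multiple concentrations in 0.2% DMSO and harvested at 6 h. CYP1A2 mRNA induction measured by chemiluminescent qNPA, gain of signal fitted against DMSO; cytotoxicity flagged morphologically.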

[3] = read-out: alkyl and aryl transferase (GSTA2), GSTA2 (gene 2939); test: CLD_GSTA2_6hr: CellzDirect (CLD) Gene Expression Assay for alkyl and aryl transferase (GSTA2) at 6 hours (AID 2283666)
In short: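 Primary human hepatocytes from two donor preparations were dosed daily with fresh compound at multiple concentrations, 0.2% DMSO vehicle. GSTA2 mRNA was measured at 6 hours by qNPA chemiluminescence; induction fitted relative to DMSO, with cytotoxicity flagged morphologically.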

[4] = read-out: organic anion transporter (SLCO1B1), SLCO1B1 (gene 10599); test: CLD_SLCO1B1_6hr: CellzDirect (CLD) Gene Expression Assay for organic anion transporter (SLCO1B1) at 6 hours (AID 2283668);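 further: active means mRNA induction above DMSO baseline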
In short: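 Primary human hepatocytes dosed daily with test chemicals (multiple concentrations) in 0.2% DMSO vehicle; harvested at 6 h. SLCO1B1 mRNA quantified by qNPA chemiluminescence, fitted as gain-of-signal versus DMSO; cytotoxicity from phase-contrast morphology flagged alongside.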

[5] = read-out: sulfotransferase (SULT2A), SULT2A1 (gene 6822); test: CLD_SULT2A_6hr: CellzDirect (CLD) Gene Expression Assay for sulfotransferase (SULT2A) at 6 hours (AID 2283669);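 further: hits raise transcript level above the DMSO vehicle baseline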
In short: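 Primary human hepatocytes from two donor preparations were dosed daily with chemicals or 0.2% DMSO and harvested at 6 h. Transcript induction read by qNPA chemiluminescence, fitted for gain of signal relative to DMSO; morphology-based cytotoxicity annotated.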

[6] = read-out: Cytochrome P450 2B6 (Homo sapiens) (UniProt P20813); test: CLD_CYP2B6_6hr: CellzDirect (CLD) Gene Expression Assay for xenobiotic metabolism (CYP2B6) at 6 hours (AID 2283677);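 further: actives raise CYP2B6 transcript above DMSO baseline so AC50 marks an inducer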
In short: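 Primary human hepatocytes dosed with chemicals at multiple concentrations, vehicle 0.2% DMSO; CYP2B6 mRNA induction measured 6 h after dosing by quantitative nuclease protection assay with chemiluminescence, gain of signal fitted relative to DMSO.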

[7] = read-out: xenobiotic metabolism (CYP1A1), CYP1A1 (gene 1543); test: CLD_CYP1A1_6hr: CellzDirect (CLD) Gene Expression Assay for xenobiotic metabolism (CYP1A1) at 6 hours (AID 2283661);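 further: potency for transcript induction above DMSO vehicle baseline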
In short: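 Primary human hepatocytes from two donors, compound versus 0.2% DMSO vehicle. CYP1A1 mRNA measured 6 h after dosing by quantitative nuclease protection assay with chemiluminescent read-out; induction fitted relative to DMSO, cytotoxicity flagged by microscopy.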

[8] = Tanguay_ZF_120hpf_TR_legacy: (Legacy) Oregon State University Tanguay Lab 120 Hour Post-fertilization zebrafish Assay for Touch Response (AID 2283667)
In short: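 5D WT embryos; static exposure to 120 hpf, 28C, sealed/dark; DMSO 0.64% v/v final. TR scored present/absent; dead embryos excluded. Pos ctrl 5uM trimethyltin chloride.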

[9] = read-out: xenobiotic metabolism (CYP1A1), CYP1A1 (gene 1543); test: CLD_CYP1A1_24hr: CellzDirect (CLD) Gene Expression Assay for xenobiotic metabolism (CYP1A1) at 24 hours (AID 2283673);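 further: CYP1A1 mRNA level by quantitative nuclease protection with chemiluminescence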
In short: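 Primary human hepatocytes dosed daily with fresh solutions in 0.2% DMSO vehicle. mRNA measured at 24 h by quantitative nuclease protection assay with chemiluminescence; gain-of-signal fit versus DMSO, with morphology-based cytotoxicity flags.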

[10] = CLD_ACTIN_6hr: CellzDirect (CLD) Gene Expression Assay for Baseline Control (Actin) at 6 hours (AID 2283676);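 further: active means increased actin mRNA relative to DMSO vehicle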
In short: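 Primary human hepatocytes dosed with fresh chemical solutions (vehicle 0.2% DMSO), harvested at 6 h. Actin mRNA quantified by quantitative nuclease protection assay with chemiluminescent read-out, as background control relative to DMSO.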

[11] = read-out: ABC Transporter (ABCB1), ABCB1 (gene 5243); test: CLD_ABCB1_6hr: CellzDirect (CLD) Gene Expression Assay for ABC Transporter (ABCB1) at 6 hours (AID 2283659);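 further: hits raise ABCB1 transcript above the DMSO vehicle baseline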
In short: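 Primary human hepatocytes (two donor preparations) dosed daily for two days with chemicals at multiple concentrations, 0.2% DMSO vehicle; harvested 6 h post-dose. ABCB1 mRNA induction quantified by qNPA chemiluminescence; gain-of-signal fitted versus DMSO.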

[12] = read-out: Cytochrome P450 2C19 (Homo sapiens) (UniProt P33261); test: CLD_CYP2C19_6hr: CellzDirect (CLD) Gene Expression Assay for xenobiotic metabolism (CYP2C19) at 6 hours (AID 2283678)
In short: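 Primary human hepatocytes from two donor preparations were dosed daily, with 0.2% DMSO as vehicle, and harvested 6 h after dosing. CYP2C19 mRNA induction was measured by qNPA chemiluminescence and fitted as gain of signal against DMSO.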

[13] = read-out: solute carrier (SLC10A1), SLC10A1 (gene 6554); test: LTEA_HepaRG_SLC10A1: Life Technologies and Expression Analysis (LTEA) Assay for solute carrier (SLC10A1) using HepaRG (AID 2283657; active means hit-call score of the fitted dose curve at least 0.9, where 1 is the maximum; inactive means score below 0.9); settings: mRNA level, 48 h; actives raise or lower the signal
In short: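 Transcript levels were measured by qRT-PCR after human HepaRG cells received test chemical for 48 hours, up to 100 uM in half-log dilutions. Values come from bidirectional concentration-response fitting relative to 0.5% DMSO vehicle.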

[14] = read-out: matrix metalloproteinase-1 (MMP1), MMP1 (gene 4312); test: LTEA_HepaRG_MMP1: Life Technologies and Expression Analysis (LTEA) Assay for matrix metalloproteinase-1 (MMP1) using HepaRG (AID 2283658; active means hit-call score of the fitted dose curve at least 0.9, where 1 is the maximum; inactive means score below 0.9); settings: mRNA level, 48 h; actives raise or lower the signal
In short: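 qRT-PCR (TaqMan, Fluidigm arrays) of MMP1 transcript, normalized against three housekeeping genes and fitted in both directions relative to 0.5% DMSO vehicle. Human HepaRG cultures received duplicate 48 h exposures across 8 points, highest 100 uM with half-log steps.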

[15] = read-out: xenobiotic metabolism (CYP2C9), CYP2C9 (gene 1559); test: CLD_CYP2C9_6hr: CellzDirect (CLD) Gene Expression Assay for xenobiotic metabolism (CYP2C9) at 6 hours (AID 2283664)
In short: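 Primary human hepatocytes dosed daily with test chemicals at multiple concentrations; harvested at 6 h. CYP2C9 mRNA induction measured by qNPA chemiluminescence. Gain of signal fitted against 0.2% DMSO vehicle; cytotoxicity annotated from phase-contrast morphology.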

[16] = read-out: Cytochrome P450 (CYP24A1_1), CYP24A1 (gene 1591); test: LTEA_HepaRG_CYP24A1_1: Life Technologies and Expression Analysis (LTEA) Assay for Cytochrome P450 (CYP24A1_1) using HepaRG (AID 2283671; active means hit-call score of the fitted dose curve at least 0.9, where 1 is the maximum; inactive means score below 0.9); settings: mRNA level, 48 h; actives raise or lower the signal
In short: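 In this test, gene induction or suppression of CYP24A1 in human HepaRG liver cells is measured by qRT-PCR after 48 h chemical treatment (eight concentrations, maximum 100 uM). Values are fitted bidirectionally relative to DMSO.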

[17] = read-out: glucuronosyltransferase (UGT1A1), UGT1A1 (gene 54658); test: CLD_UGT1A1_6hr: CellzDirect (CLD) Gene Expression Assay for glucuronosyltransferase (UGT1A1) at 6 hours (AID 2283672)
In short: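 Primary human hepatocytes from two donor preparations, dosed with fresh solutions in 0.2% DMSO, harvested at 6 h. UGT1A1 mRNA measured by qNPA chemiluminescence; induction fitted upward versus DMSO.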

[18] = test system: Thyroperoxidase (TPO), gene 54314; test: CCTE_Simmons_AUR_rTPO: CCTE's Amplex UltraRed Assay for Thyroperoxidase (TPO) Inhibition, Simmons Lab (AID 2283662);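 further: potency for loss of signal meaning inhibition of peroxidase activity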
In short: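 Rat thyroid microsomes (5 ug protein) with 25 uM Amplex UltraRed and 300 uM H2O2 in 200 mM phosphate buffer, 30 min at 37C in dark; fluorescence 544/590 nm. Eight concentrations, 5 nM–87.5 uM final, 0.5% DMSO, triplicate biological replicates.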

[19] = CCTE_Simmons_CellTiterGLO_HEK293T: Viability Assessment in CCTE's Assays for Thyroperoxidase (TPO) Inhibition, Simmons Lab (AID 2283665);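 on AC50: cells exposed to compound for 24 h before readout; actives reduce ATP signal below DMSO vehicle meaning cytotoxicity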
In short: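 HEK293T cells in DMEM with 1% FBS, dosed 24 h at 37C with 8 concentrations, 5 nM–87.5 uM final, 0.5% DMSO. ATP measured by CellTiter Glo luminescence; loss of signal vs DMSO, three biological replicates.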

Measured: AC50

Chain of Broad substrate specificity ATP-binding cassette transporter ABCG2 (Homo sapiens) (Q9UNQ0 whole entry, looked up): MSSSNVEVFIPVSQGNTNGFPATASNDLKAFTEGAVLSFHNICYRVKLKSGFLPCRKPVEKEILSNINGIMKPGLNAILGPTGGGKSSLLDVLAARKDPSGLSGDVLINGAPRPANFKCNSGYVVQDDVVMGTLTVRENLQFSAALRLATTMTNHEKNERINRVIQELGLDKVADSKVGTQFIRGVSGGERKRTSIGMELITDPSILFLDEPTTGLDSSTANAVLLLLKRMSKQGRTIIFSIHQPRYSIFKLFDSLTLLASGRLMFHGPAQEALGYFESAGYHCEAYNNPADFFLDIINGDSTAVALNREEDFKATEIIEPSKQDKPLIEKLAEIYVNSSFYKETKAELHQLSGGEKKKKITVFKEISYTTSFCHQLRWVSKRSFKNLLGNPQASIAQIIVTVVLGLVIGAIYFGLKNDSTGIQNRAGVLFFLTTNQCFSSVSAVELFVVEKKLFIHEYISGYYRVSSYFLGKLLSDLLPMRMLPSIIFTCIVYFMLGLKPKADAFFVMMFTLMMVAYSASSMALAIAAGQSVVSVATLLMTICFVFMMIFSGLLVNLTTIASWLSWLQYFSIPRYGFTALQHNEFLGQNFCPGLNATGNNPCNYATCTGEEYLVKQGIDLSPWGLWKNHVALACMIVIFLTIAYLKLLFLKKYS
Chain of Cytochrome P450 2C19 (Homo sapiens) (P33261 whole entry, looked up): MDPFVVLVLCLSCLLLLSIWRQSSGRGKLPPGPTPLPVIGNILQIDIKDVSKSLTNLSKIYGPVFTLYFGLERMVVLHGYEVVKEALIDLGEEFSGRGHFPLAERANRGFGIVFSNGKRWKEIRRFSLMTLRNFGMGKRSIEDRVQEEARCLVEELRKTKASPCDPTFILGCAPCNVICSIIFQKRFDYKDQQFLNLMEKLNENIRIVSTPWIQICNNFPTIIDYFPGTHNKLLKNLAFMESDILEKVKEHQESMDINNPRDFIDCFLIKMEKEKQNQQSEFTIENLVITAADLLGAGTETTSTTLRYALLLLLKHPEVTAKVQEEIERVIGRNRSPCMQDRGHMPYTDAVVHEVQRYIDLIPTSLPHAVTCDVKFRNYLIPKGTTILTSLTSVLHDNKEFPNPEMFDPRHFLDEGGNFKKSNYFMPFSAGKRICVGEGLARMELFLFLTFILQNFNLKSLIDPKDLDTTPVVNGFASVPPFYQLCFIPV

CCCN(CC)CC1COC2(CCC(C(C)(C)C)CC2)O1 (stereo not drawn)
inactive: [1] | [2] | [3] | [4] | [5]
active: [6] 13.4 µM

CC(C)Nc1nc(Cl)nc(NC(C)C)n1
inactive: [1] | [8] | [10]
active: [7] 4.73 µM | [9] 11.4 µM | [6] 2.47 µM

COC(=O)c1c(C(F)F)nc(C(F)(F)F)c(C2=NCCS2)c1CC(C)C
active: [7] 1.91 µM | [6] 0.277 µM
inactive: [11] | [3] | [4] | [10] | [12]

CCC(C)n1c(=O)[nH]c(C)c(Br)c1=O (stereo not drawn)
active: [13] 21 µM | [6] 3.08 µM
inactive: [14] | [15] | [8] | [16]

Nc1c(Cl)c(Cl)nc(C(=O)O)c1Cl
inactive: [13] | [14] | [1] | [15] | [3] | [8] | [16] | [10] | [12]
active: [7] 20 µM | [2] 33 µM

CNC(=O)N(C)c1nnc(C(C)(C)C)s1
inactive: [11] | [3] | [8] | [9] | [10] | [6] | [12]

Cc1c(COC(=O)[C@@H]2[C@H](/C=C(\Cl)C(F)(F)F)C2(C)C)cccc1-c1ccccc1
active: [9] 31.6 µM | [6] 4.27 µM
inactive: [1] | [8]

CCOC(=O)C(C)OC(=O)c1cc(Oc2ccc(C(F)(F)F)cc2Cl)ccc1[N+](=O)[O-] (stereo not drawn)
active: [9] 20 µM | [6] 7.3 µM
inactive: [8] | [4] | [12]

CN/C(=N\[N+](=O)[O-])NCc1cnc(Cl)s1
inactive: [8]

N#Cc1c(Cl)cccc1Cl
inactive: [15] | [3] | [8] | [4] | [17] | [10] | [12]
active: [6] 4.85 µM

CC(C)NC(=O)N1CC(=O)N(c2cc(Cl)cc(Cl)c2)C1=O
inactive: [1] | [8] | [17] | [10]
active: [9] 20 µM | [6] 20 µM

CCOc1cc(C(C)(C)C)ccc1C1COC(c2c(F)cccc2F)=N1 (stereo not drawn)
active: [6] 4.69 µM
inactive: [1] | [3] | [8]

CCN(CC)C(=O)C(C)Oc1cccc2ccccc12 (stereo not drawn)
active: [18] 26.3 µM | [2] 4.15 µM | [19] 87.8 µM | [6] 0.317 µM
inactive: [8]

O=C(Nc1ccccc1-c1ccc(Cl)cc1)c1cccnc1Cl
active: [9] 5.36 µM | [6] 0.504 µM
inactive: [8] | [5] | [17] | [10] | [12]

CCNC(=O)NC(=O)C(C#N)=NOC
active: [18] 41.2 µM
inactive: [15] | [3] | [8] | [4] | [17] | [12]

COC(=O)N(C(=O)N1CO[C@@]2(C(=O)OC)Cc3cc(Cl)ccc3C2=N1)c1ccc(OC(F)(F)F)cc1
inactive: [3] | [8] | [17] | [10]
active: [7] 2.46 µM | [6] 2.09 µM

CNC(=O)Oc1cccc2ccccc12
active: [2] 6.08 µM | [6] 6.15 µM
inactive: [8] | [17] | [10]

CCCC(=NOCC)C1=C(O)CC(CC(C)SCC)CC1=O (stereo not drawn)
inactive: [1] | [8] | [4] | [5] | [17] | [10] | [6]

COC(=O)NC(=S)Nc1ccccc1NC(=S)NC(=O)OC
inactive: [2] | [19] | [8] | [17] | [12]
active: [7] 5.11 µM | [18] 22.2 µM | [6] 4.73 µM

N#Cc1c[nH]cc1-c1cccc2c1OC(F)(F)O2
inactive: [15] | [8] | [5]
active: [2] 0.554 µM | [6] 5.4 µM

COP(=O)(OC)O/C(C)=C/C(=O)N(C)C
inactive: [1] | [15] | [3] | [8] | [4] | [10] | [6] | [12]

CCSC(=O)N1CCCCCC1
active: [6] 2.28 µM
inactive: [10]

CO/N=C(/C1=NOCCO1)c1ccccc1Oc1ncnc(Oc2ccccc2Cl)c1F
inactive: [1] | [15] | [3] | [8] | [4] | [9] | [10]
